Cl transport mod = modulates chloride dependent transport by human KCC2; Q9H2X9; KCC2 cells, thallium flux FluoZin-2 fluorescence; B-score of Tl+ flux slope (higher = more flux/activation; lower = inhibition) at 10 µM; 190,000 compounds, 2.2% hits;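 active = thallium flux slope and its plate-corrected score both differing from the plate sample mean at a set confidence after two filtering rounds, in either direction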;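 note: slope of fluorescence scaled to starting intensity during 10 to 20 s after thallium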
WT yeast gro inh = growth inhibition of WT yeast, mitochondrial fusion screen; mitochondrial fusion phenotypic screen, WT strain; inhibition, % at 10 µM; 190,000 compounds, 2.1% hits; AID 1362; in the data active = inhibition above about 58%; tested in S. cerevisiae
Lmaj promast = Leishmania major promastigote growth inhibition; Leishmania major promastigotes, resazurin fluorescence viability; 200,000 compounds, 9% hits; inhibition, % at 10 µM; in the data active = inhibition above about 50%;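 note: promastigotes grown with compound for 44 hours at 28 °C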
Ins promoter up = MIN6 insulin promoter up-regulation; MIN6 insulin promoter-GFP reporter, high-content imaging; stronger effect = higher value; z-score at 5 µM; 190,000 compounds, 0.3% hits; AID 1625;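 active = z-score above 3 at 5 µM with at least 500 cells counted in the well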
ROMK mod = modulators of human ROMK potassium channel | 130,000 compounds, 2% hits | B-score at 10 µM | P48048 | Tet-inducible ROMK, thallium flux fluorescence; actives lie on both sides | AID 1918;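 active = signal ratio slope over the read window, or its plate-corrected B-score, at least 3 SD from the plate mean, either direction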;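 note: B-score of the F/F0 ratio slope over 7 to 12 s after thallium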
Target sequence (P48048 whole entry, looked up): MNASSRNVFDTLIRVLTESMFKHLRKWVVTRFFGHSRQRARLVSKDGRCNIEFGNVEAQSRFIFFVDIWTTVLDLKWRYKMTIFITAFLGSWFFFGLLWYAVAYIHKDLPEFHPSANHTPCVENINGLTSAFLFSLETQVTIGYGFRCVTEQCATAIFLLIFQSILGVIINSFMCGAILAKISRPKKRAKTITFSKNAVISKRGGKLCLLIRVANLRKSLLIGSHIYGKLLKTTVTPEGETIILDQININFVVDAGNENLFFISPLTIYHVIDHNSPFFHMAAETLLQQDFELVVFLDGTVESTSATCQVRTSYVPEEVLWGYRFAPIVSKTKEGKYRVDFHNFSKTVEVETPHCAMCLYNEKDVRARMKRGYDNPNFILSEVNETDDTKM
Insulin prom inh = TRM-6 insulin promoter activity inhibition | TRM-6 cells (human fetal islet line), insulin promoter-eGFP reporter, imaging; reporter expression induced with tamoxifen | inhibition, % at 2 µM | 130,000 compounds, 0.9% hits | AID 1273;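 active = inhibition above the mean plus 3 SD, with well images judged a real hit on visual review, cut at about 60% in these data, passing the limit was not always enough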
Starred values were filed as active, the others as inactive. A selection: hits, their analogues and other compounds. The true share with any hit is near 12%.

CC(=O)Nc1c(C)nn(-c2ccc([N+](=O)[O-])cc2)c1C was read as Cl transport mod -0.39, WT yeast gro inh 1, Lmaj promast 2, Ins promoter up 0.33 and Insulin prom inh 57.
`CN([C@@H](Cc1ccc(OS(=O)(=O)c2cccc3cnccc23)cc1)C(=O)N1CCN(c2ccccc2)CC1)S(=O)(=O)c1cccc2cnccc12` gave Cl transport mod 0.46, WT yeast gro inh -1, Lmaj promast 98* and Insulin prom inh -67.
Cn1c(C(=O)N2CCN(c3ccccc3F)CC2)cc2c(=O)n(C)c3ccccc3c21 was read as WT yeast gro inh 2.
`CN(CC(=O)Nc1c(Cl)cccc1Cl)C(=O)CCCN1C(=O)c2ccccc2C1=O` gave Cl transport mod 0.23, WT yeast gro inh -13, Lmaj promast -1, Ins promoter up 1.3, ROMK mod -0.032 and Insulin prom inh 8.
For CCOC(=O)c1c(NC(=O)C2C3C=CC(C3)C2C(=O)O)sc2c1CC(C)CC2 (stereo not given) the results were Cl transport mod -1.5, WT yeast gro inh 17, Lmaj promast -5, ROMK mod 2.2 and Insulin prom inh 35.
Screening O=C(O)c1ccc(NS(=O)(=O)c2ccc3c(c2)OCCCO3)cc1 returned Cl transport mod -0.29, WT yeast gro inh -13, Lmaj promast -9, Ins promoter up 0.72 and ROMK mod 0.67.
Screening Cc1cccc(NC(=O)/C(C#N)=C\c2cccnc2)c1 returned WT yeast gro inh 13, Lmaj promast 1, Ins promoter up 0.29 and Insulin prom inh -11.
`COC(=O)c1ccc(C2N=C(c3cccs3)CC(c3ccccc3O)N2)cc1` (stereo not given) gave Cl transport mod 1.1, WT yeast gro inh 62*, Lmaj promast 36, Ins promoter up -0.57, ROMK mod -0.81 and Insulin prom inh -12.
For CC1CCN(c2ccc(NC(=S)NC(=O)c3ccco3)cc2)CC1 the results were Cl transport mod 25*, WT yeast gro inh 21, Lmaj promast -4, Ins promoter up -0.31 and Insulin prom inh 0.
Screening O=C1CC(N(CCc2ccccc2)C(=S)Nc2cc(Cl)ccc2Cl)C(=O)N1c1c(Cl)cccc1Cl (stereo not given) returned Cl transport mod 1.3, WT yeast gro inh -5, Lmaj promast 99* and Ins promoter up -0.66.
For Cc1c(Cl)cccc1NC(=S)NN the results were Cl transport mod 0.011, WT yeast gro inh 23, Lmaj promast 1, Ins promoter up 0.86, ROMK mod -0.19 and Insulin prom inh -18.
`O=C(NC(=S)Nc1ccc(NC(=O)c2cccs2)cc1)c1cc2ccccc2o1` gave Cl transport mod 0.99, WT yeast gro inh 9, Lmaj promast 85*, Ins promoter up 0.75, ROMK mod 0.55 and Insulin prom inh 19.
Screening CCCCN(C)C(=O)Cc1c(OC)ccc2cc(Br)ccc12 returned Cl transport mod -0.4, WT yeast gro inh 12, Lmaj promast -3, Ins promoter up -0.13, ROMK mod 0.0039 and Insulin prom inh -38.
`Cc1c(C#N)c(O)n(C)c(=O)c1N=Nc1ccc(S(N)(=O)=O)cc1` gave Cl transport mod 0.47, WT yeast gro inh 4, Lmaj promast 42, ROMK mod 0.77 and Insulin prom inh 65*.
`OC1CCCN(Cc2ccc3ccc4cccc5ccc2c3c45)C1` (stereo not given) gave Cl transport mod 0.17, WT yeast gro inh 16, Lmaj promast 78*, Ins promoter up 0.03 and Insulin prom inh 16.
For CCN(CC)c1nc2cc(OC)ccc2cc1C#N the results were Cl transport mod -0.13, WT yeast gro inh -1, Lmaj promast -4, Ins promoter up 0.25 and Insulin prom inh 1.
For O=[N+]([O-])c1ccc(N2CCN(c3nc(-c4ccc(Cl)cc4)cs3)CC2)cc1 the results were Cl transport mod 0.068, WT yeast gro inh -8, Lmaj promast 98*, Ins promoter up -0.44, ROMK mod -0.037 and Insulin prom inh 22.
Screening Cc1cccn2c(=O)c(/C=C(\C#N)C(=O)NC3CCS(=O)(=O)C3)c(N3CCC(C)CC3)nc12 (stereo not given) returned Cl transport mod -0.26, WT yeast gro inh 1, Lmaj promast 3, Ins promoter up -0.81, ROMK mod -1.6 and Insulin prom inh 23.
For CCOC(=O)c1[nH]c2ccc(F)cc2c1NC(=O)CN1CCc2cc(OC)c(OC)cc2C1 the results were WT yeast gro inh -12, Lmaj promast 0, Ins promoter up -2.4 and Insulin prom inh 50.
O=C(NC1=C(NC2CCS(=O)(=O)C2)C(=O)c2ccccc2C1=O)c1ccccc1 (stereo not given) was read as Cl transport mod 2.5, WT yeast gro inh 4, Lmaj promast 99*, Ins promoter up -0.68 and ROMK mod -0.0054.
CN(C(=O)Cn1nnc(-c2cccc(C(F)(F)F)c2)n1)C1CCCCC1 was read as Cl transport mod -0.34, WT yeast gro inh 5, Lmaj promast -4, Ins promoter up 0.24 and Insulin prom inh -25.
`CS(=O)(=O)c1ccc(Cl)c(NC(=O)CSc2nc3ccccc3c(=O)n2CCCN2CCOCC2)c1` gave Cl transport mod 0.58, WT yeast gro inh -6, Lmaj promast 85*, Ins promoter up 0.74, ROMK mod -0.41 and Insulin prom inh -19.
COc1ccc(/C=C2\SC(=O)N(CCNC(=O)Cn3cnnn3)C2=O)cc1 was read as Cl transport mod -0.25, WT yeast gro inh -18, Lmaj promast 56*, ROMK mod 0.24 and Insulin prom inh 20.
N#C/C(=C\c1cn[nH]c1-c1ccc(Cl)cc1)C(=O)NC1CC1 was read as Cl transport mod -1.6, WT yeast gro inh -1, Lmaj promast 32, Ins promoter up -0.92 and Insulin prom inh 79*.
For Cc1nn(CCCC(=O)Nc2cc(Oc3ccccc3)cc([N+](=O)[O-])c2)c(C)c1[N+](=O)[O-] the results were Cl transport mod -0.18, WT yeast gro inh 19, Lmaj promast 99* and Ins promoter up -0.26.
`Cc1cc(SCC(=O)NCCC2=CCCCC2)nc2ccccc12` gave Cl transport mod -0.47, WT yeast gro inh 69*, Lmaj promast 2, Ins promoter up 0.55 and ROMK mod 0.04.
O=C(Nc1cccc(S(=O)(=O)Nc2ccccc2F)c1)c1ccc2ccccc2n1 was read as Cl transport mod -0.056, WT yeast gro inh 87*, Lmaj promast 5, Ins promoter up 0.09, ROMK mod 0.54 and Insulin prom inh -39.
Screening CCC(C)Nc1nnnc2c1sc1nc3c(cc12)COC(C)(C)C3 (stereo not given) returned Cl transport mod -1.4, WT yeast gro inh 28, Lmaj promast 50*, Ins promoter up 0.79, ROMK mod -0.00036 and Insulin prom inh 55.
COc1cc2c(cc1NC(=O)COC(=O)C(CCSC)NC(=O)c1ccccc1Cl)oc1ccccc12 (stereo not given) was read as Cl transport mod 0.29, WT yeast gro inh -22, Lmaj promast 67*, Ins promoter up 0.23, ROMK mod -0.038 and Insulin prom inh 16.
For CC(C)(C)NCCCCOc1ccccc1F the results were WT yeast gro inh 0, Lmaj promast 100* and Insulin prom inh -18.
CC(NC(=O)C(C)N1C(=O)C2C3CC(C(Br)C3Br)C2C1=O)c1ccccc1 (stereo not given) was read as Cl transport mod 0.17, WT yeast gro inh 8, Lmaj promast 82*, Ins promoter up -0.31, ROMK mod -0.41 and Insulin prom inh -67.

Source: PubChem BioAssay (several laboratories)
